# Biological target: pT7_6His-AlfaTag-ZIF268 (human, UniProt P18146 335-423)
# Test: PADIT-seq
# Conditions: dsDNA, one strand shown
row,Sequence,binding signal [log2FC]
1,CTCGAGGATATCAAGATCTGGCCTCGGCACGCTAAAAGGAACCTCTAGCTAGCCGACTCACTATAGGGATAATCGCCCTGAGCAAAGACC,0.0119 ± 0.0913
2,CTCGAGGATATCAAGATCTGGCCTCGGCCCTTTAAAAGGAACCTCTAGCTAGCCGACTCACTATAGGGATAATCGCCCTGAGCAAAGACC,0.0924 ± 0.0888
3,CTCGAGGATATCAAGATCTGGCCTCGGCTATTGGGCGGGAACCTCTAGCTAGCCGACTCACTATAGGGATAATCGCCCTGAGCAAAGACC,0.205 ± 0.0951
4,CTCGAGGATATCAAGATCTGGCCTCGGCTCTATAAAAGGAACCTCTAGCTAGCCGACTCACTATAGGGATAATCGCCCTGAGCAAAGACC,0.0429 ± 0.0922
5,CTCGAGGATATCAAGATCTGGCCTCGGCACACCACGCGGAACCTCTAGCTAGCCGACTCACTATAGGGATAATCGCCCTGAGCAAAGACC,0.0231 ± 0.103
6,CTCGAGGATATCAAGATCTGGCCTCGGCGTTTTACGGGGAACCTCTAGCTAGCCGACTCACTATAGGGATAATCGCCCTGAGCAAAGACC,0.0617 ± 0.0868
7,CTCGAGGATATCAAGATCTGGCCTCGGCATCCTAAAAGGAACCTCTAGCTAGCCGACTCACTATAGGGATAATCGCCCTGAGCAAAGACC,0.0323 ± 0.0965
8,CTCGAGGATATCAAGATCTGGCCTCGGCGCGTGGTACGGAACCTCTAGCTAGCCGACTCACTATAGGGATAATCGCCCTGAGCAAAGACC,0.427 ± 0.0903
9,CTCGAGGATATCAAGATCTGGCCTCGGCGCTTGGGCGGGAACCTCTAGCTAGCCGACTCACTATAGGGATAATCGCCCTGAGCAAAGACC,0.158 ± 0.0966
10,CTCGAGGATATCAAGATCTGGCCTCGGCCGCCAGCGCGGAACCTCTAGCTAGCCGACTCACTATAGGGATAATCGCCCTGAGCAAAGACC,0.462 ± 0.139
11,CTCGAGGATATCAAGATCTGGCCTCGGCCTTTTACGCGGAACCTCTAGCTAGCCGACTCACTATAGGGATAATCGCCCTGAGCAAAGACC,0.0363 ± 0.0782
12,CTCGAGGATATCAAGATCTGGCCTCGGCTTTTTATCGGGAACCTCTAGCTAGCCGACTCACTATAGGGATAATCGCCCTGAGCAAAGACC,0.00149 ± 0.091
13,CTCGAGGATATCAAGATCTGGCCTCGGCAAATGGGCGGGAACCTCTAGCTAGCCGACTCACTATAGGGATAATCGCCCTGAGCAAAGACC,0.157 ± 0.0868
14,CTCGAGGATATCAAGATCTGGCCTCGGCCTTTTACGGGGAACCTCTAGCTAGCCGACTCACTATAGGGATAATCGCCCTGAGCAAAGACC,0.0515 ± 0.0862
15,CTCGAGGATATCAAGATCTGGCCTCGGCTTTTTAGGCGGAACCTCTAGCTAGCCGACTCACTATAGGGATAATCGCCCTGAGCAAAGACC,0.0276 ± 0.11
16,CTCGAGGATATCAAGATCTGGCCTCGGCAGGTTAAAAGGAACCTCTAGCTAGCCGACTCACTATAGGGATAATCGCCCTGAGCAAAGACC,0.0674 ± 0.0711
17,CTCGAGGATATCAAGATCTGGCCTCGGCGCGTGGTAAGGAACCTCTAGCTAGCCGACTCACTATAGGGATAATCGCCCTGAGCAAAGACC,0.49 ± 0.0946

row,Sequence,binding signal [log2FC]
1,CTCGAGGATATCAAGATCTGGCCTCGGCATTTTACTTGGAACCTCTAGCTAGCCGACTCACTATAGGGATAATCGCCCTGAGCAAAGACC,0.0654 ± 0.0956
2,CTCGAGGATATCAAGATCTGGCCTCGGCACCATAAAAGGAACCTCTAGCTAGCCGACTCACTATAGGGATAATCGCCCTGAGCAAAGACC,0.0345 ± 0.0841
3,CTCGAGGATATCAAGATCTGGCCTCGGCCGCGCCCGCGGAACCTCTAGCTAGCCGACTCACTATAGGGATAATCGCCCTGAGCAAAGACC,0.0207 ± 0.105
4,CTCGAGGATATCAAGATCTGGCCTCGGCTTTTTACCTGGAACCTCTAGCTAGCCGACTCACTATAGGGATAATCGCCCTGAGCAAAGACC,0.019 ± 0.125
5,CTCGAGGATATCAAGATCTGGCCTCGGCATTTTACGGGGAACCTCTAGCTAGCCGACTCACTATAGGGATAATCGCCCTGAGCAAAGACC,0.0766 ± 0.0939
6,CTCGAGGATATCAAGATCTGGCCTCGGCCCCCTAAAAGGAACCTCTAGCTAGCCGACTCACTATAGGGATAATCGCCCTGAGCAAAGACC,0.267 ± 0.0922
7,CTCGAGGATATCAAGATCTGGCCTCGGCATTTTATCTGGAACCTCTAGCTAGCCGACTCACTATAGGGATAATCGCCCTGAGCAAAGACC,0.0226 ± 0.102
8,CTCGAGGATATCAAGATCTGGCCTCGGCTAGCTAAAAGGAACCTCTAGCTAGCCGACTCACTATAGGGATAATCGCCCTGAGCAAAGACC,0.0229 ± 0.123
9,CTCGAGGATATCAAGATCTGGCCTCGGCTCACTAAAAGGAACCTCTAGCTAGCCGACTCACTATAGGGATAATCGCCCTGAGCAAAGACC,0.00307 ± 0.107
10,CTCGAGGATATCAAGATCTGGCCTCGGCAGAATAAAAGGAACCTCTAGCTAGCCGACTCACTATAGGGATAATCGCCCTGAGCAAAGACC,0.0567 ± 0.0846
11,CTCGAGGATATCAAGATCTGGCCTCGGCGACCCACGCGGAACCTCTAGCTAGCCGACTCACTATAGGGATAATCGCCCTGAGCAAAGACC,0.214 ± 0.0833
12,CTCGAGGATATCAAGATCTGGCCTCGGCATTTTAAGAGGAACCTCTAGCTAGCCGACTCACTATAGGGATAATCGCCCTGAGCAAAGACC,0.0486 ± 0.104
13,CTCGAGGATATCAAGATCTGGCCTCGGCGAATTAAAAGGAACCTCTAGCTAGCCGACTCACTATAGGGATAATCGCCCTGAGCAAAGACC,0.0118 ± 0.0724
14,CTCGAGGATATCAAGATCTGGCCTCGGCCGATGGGCGGGAACCTCTAGCTAGCCGACTCACTATAGGGATAATCGCCCTGAGCAAAGACC,0.00701 ± 0.0902
15,CTCGAGGATATCAAGATCTGGCCTCGGCGTTTTATGCGGAACCTCTAGCTAGCCGACTCACTATAGGGATAATCGCCCTGAGCAAAGACC,0.0171 ± 0.08
16,CTCGAGGATATCAAGATCTGGCCTCGGCAGTTGGGCGGGAACCTCTAGCTAGCCGACTCACTATAGGGATAATCGCCCTGAGCAAAGACC,0.102 ± 0.086
17,CTCGAGGATATCAAGATCTGGCCTCGGCGCGATTGCGGGAACCTCTAGCTAGCCGACTCACTATAGGGATAATCGCCCTGAGCAAAGACC,0.187 ± 0.0941
